Molecules are shown by their SMILES. Hit rate of the full screen: of about 310,000 compounds, about 14,000 (4.5%) showed an effect of 50% or more. Effects have a minus sign here. For the sample, strong results were picked, then their nearest neighbours and some compounds at random.

The record followed here is paper PMC4336329 (PLoS ONE, 2015).
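Also: peak tail current of the secondary pulse compared with the same well before compound.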

Chain of human ether-à-go-go-related gene (hERG) potassium channel (Q12809 whole entry, looked up): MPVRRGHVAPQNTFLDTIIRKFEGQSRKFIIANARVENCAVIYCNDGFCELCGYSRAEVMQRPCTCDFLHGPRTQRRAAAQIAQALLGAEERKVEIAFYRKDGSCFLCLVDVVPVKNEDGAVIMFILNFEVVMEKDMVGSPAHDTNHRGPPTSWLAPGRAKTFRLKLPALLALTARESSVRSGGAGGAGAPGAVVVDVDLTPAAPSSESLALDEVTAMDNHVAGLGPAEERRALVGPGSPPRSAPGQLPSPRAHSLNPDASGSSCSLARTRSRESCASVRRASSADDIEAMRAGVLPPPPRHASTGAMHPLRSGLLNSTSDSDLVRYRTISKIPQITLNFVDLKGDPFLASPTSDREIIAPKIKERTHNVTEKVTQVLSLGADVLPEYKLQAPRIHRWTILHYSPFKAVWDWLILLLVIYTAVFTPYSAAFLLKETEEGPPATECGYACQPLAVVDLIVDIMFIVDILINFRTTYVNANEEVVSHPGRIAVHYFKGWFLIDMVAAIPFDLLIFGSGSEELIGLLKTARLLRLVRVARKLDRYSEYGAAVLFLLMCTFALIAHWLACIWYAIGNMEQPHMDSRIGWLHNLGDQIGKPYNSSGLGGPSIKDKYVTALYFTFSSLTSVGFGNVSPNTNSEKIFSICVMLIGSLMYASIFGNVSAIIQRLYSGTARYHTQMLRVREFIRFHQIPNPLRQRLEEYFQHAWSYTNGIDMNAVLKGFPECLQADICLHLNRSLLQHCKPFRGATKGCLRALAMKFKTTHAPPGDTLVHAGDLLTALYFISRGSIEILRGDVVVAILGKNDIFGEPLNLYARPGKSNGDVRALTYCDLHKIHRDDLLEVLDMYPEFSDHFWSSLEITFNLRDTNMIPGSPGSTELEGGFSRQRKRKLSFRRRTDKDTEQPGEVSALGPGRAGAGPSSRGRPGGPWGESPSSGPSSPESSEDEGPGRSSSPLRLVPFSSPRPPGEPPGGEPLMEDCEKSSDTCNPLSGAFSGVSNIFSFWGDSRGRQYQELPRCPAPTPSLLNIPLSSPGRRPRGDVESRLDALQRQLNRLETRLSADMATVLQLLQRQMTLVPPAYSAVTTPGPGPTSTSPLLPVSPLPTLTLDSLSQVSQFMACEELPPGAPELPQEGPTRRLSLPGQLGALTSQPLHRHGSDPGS

The assay concerns the target human ether-à-go-go-related gene (hERG) potassium channel (human, UniProt Q12809). The assay can be described thus: primary screen, population patch clamp on CHO cells stably expressing hERG; higher = less effect of the substance.
`Cn1c(=O)cc(SCC(=O)N2CCN(C(=O)c3ccco3)CC2)c2ccccc21`: the “hERG current change (%, negative = inhibition) at 10uM” value is -27.4%.
To `CN(C)c1ccnc(N(Cc2ccccc2)Cc2ccccc2)c1C#N.Cl` belongs -6.74%; to `Cc1ccc(C(=O)NC(=S)Nc2ccccc2C(F)(F)F)cc1`, 16.3%; to `CC(=O)c1cccc(CN2CCCC(N3CCN(c4ccccc4F)CC3)C2)c1` (stereo not drawn), -35.3%.
Consider `Cc1ccc(S(=O)(=O)N2CCCN(C(=O)CNC(=O)c3cccc(C)c3)CC2)cc1`, for which the “hERG current change (%, negative = inhibition) at 10uM” value is -54.3%.
To `Cc1ccc(NC(=O)CCNC(=O)c2ccc([N+](=O)[O-])cc2)cc1S(=O)(=O)N1CCOCC1` belongs -47.4%.
For `Cc1ccc(S(=O)(=O)CCC(=O)N2CCN(c3ccc([N+](=O)[O-])cc3)CC2)cc1`, the “hERG current change (%, negative = inhibition) at 10uM” value is -70.8%.
Take `CCn1nc(C)c(CNC(=O)CCc2nnc(Cc3c[nH]c4ccccc34)o2)c1C`: the “hERG current change (%, negative = inhibition) at 10uM” value was found to be 42%.
On to `Cc1ccccc1NN1C(=O)C=CC1=O`, for which the “hERG current change (%, negative = inhibition) at 10uM” value came out at -8.26%.
On to `O=C1CCCN1CC1CCCN(Cc2nc(COc3ccccc3)no2)C1` (stereo not drawn), for which the “hERG current change (%, negative = inhibition) at 10uM” value is listed as 28.6%.
As for `CCCCN(CC)CCNC(=O)C1CCN(S(=O)(=O)c2cccc3nsnc23)CC1`, the “hERG current change (%, negative = inhibition) at 10uM” value is given as -11%.
`COc1ccccc1CNC(=O)C1(C)Oc2cccnc2NC1=O` (stereo not drawn): the “hERG current change (%, negative = inhibition) at 10uM” value amounted to 9.69%.
For the compound `CCOC(=O)C(=O)Nc1nnc(SCc2ccc(F)cc2)s1`, the “hERG current change (%, negative = inhibition) at 10uM” value was 1.7%.
Turning to `Cc1cc(C)n2nc(C(=O)OCC(=O)Nc3ccc4c(c3)OCCO4)nc2n1`, the “hERG current change (%, negative = inhibition) at 10uM” value is given as 3.56%.
In the case of `Cc1cc(=O)c2cc(Br)ccc2[nH]1`, the “hERG current change (%, negative = inhibition) at 10uM” value is on record as 8.12%.
Consider `CCOC(=O)C1(Cc2ccccc2)CCCN(C(=O)c2cnn(CC)c2)C1` (stereo not drawn), for which the “hERG current change (%, negative = inhibition) at 10uM” value is on record as 10.1%.
To `CC(C)NCCCCOc1ccc(Br)cc1Cl.O=C(O)C(=O)O` belongs -64.6%; to `CCOC(=O)N1CCN(C(=O)c2cc3c(s2)-c2c(C)cccc2OC3)CC1`, -15.5%.
The figure for `COCCCN=Cc1c(-c2ccccc2)[nH]n(-c2nc3ccccc3s2)c1=O` is -75.1%.
For the compound `CC1Nc2ccccc2C(=O)N1NC(=O)c1ccc(Br)cc1` (stereo not drawn), the “hERG current change (%, negative = inhibition) at 10uM” value is reported as -9.66%.
To `COC(=O)c1c(-c2ccccc2)noc1-c1ccccc1` belongs 2.19%.
The figure for `CN(CC(=O)Nc1ccc(C(N)=O)cc1)CC(=O)Nc1ccccc1Br` is 11%.
To `CCOC(=O)C1(CCOc2ccccc2)CCN(C(=O)c2ccc(-n3cccn3)cc2)CC1` belongs -78.9%; to `O=C(NCc1ccccc1)c1ccco1`, 2.34%; to `O=C(O)c1ccccc1C(=O)c1ccc(Oc2ccccc2)cc1`, 8.12%.
Regarding `CC(=O)n1cc([C@H]2C=C(C(=O)N3CCN(Cc4ccc5c(c4)OCO5)CC3)O[C@@H](OCc3ccc(CO)cc3)C2)c2ccccc21`, the “hERG current change (%, negative = inhibition) at 10uM” value is given as 3.43%.
The figure for `Cc1ccc(C(=O)NC(=S)N2CCN(C)CC2)cc1` is -1.37%.
To `CSc1ccc(S(=O)(=O)NCC(=O)OCC(=O)NCCc2ccccc2)cc1[N+](=O)[O-]` belongs 9.18%; to `Cc1ccc(-n2cc3c(=O)n(C)c(=O)n(C)c3c2)cc1C`, -6.21%; to `Cc1ccccc1CC1CCN(CCCNC(=O)Nc2ccccc2)CC1`, -68.5%.
